# Assay results as given in PubChem BioAssay AID651550 (National Center for Advancing Translational Sciences (NCATS), 2012).
# The whole screen tested about 360,000 compounds, of which about 1,100 (0.31%) were called active. Rule as the data show it: active = activity change below about -80%; inconclusive = mostly about -51% to -80%; inactive = weaker than that. Many of the other results were omitted from the sample, so actives are more common in it than they were.
# Target: RAC-alpha serine/threonine-protein kinase (Homo sapiens) (UniProt P31749)
# Test: HTS Assay for Inhibitors of Akt Phophorylation: Primary Screen
# Conditions: Neuro2A IGF-stimulated pAkt S473 HTRF, 20 min; at 50 µM, hits give low values
# Excerpt: The serine/threonine protein kinase Akt (protein kinase B) regulates various cellular processes, including cell survival, growth, proliferation, migration and differentiation. It has been well established that Akt is activated through two essential steps involving membrane translocation and phosphorylation. Cytosolic Akt is recruited to the plasma membrane via the interaction between the PH domain and membrane PIP3 produced by phosphoinositide-3 kinase (PI3K) upon growth factor receptor stimulation. The membrane-Akt interaction results in conformational changes of Akt, enabling its activation through phosphorylation at T308 in the kinase domain and at S473 in the C-terminal hydrophobic motif by PDK1 and mTOR-rictor complex (mTORC2), respectively. […] These findings indicate that S473 phosphorylation, as an important modulator of Akt activation, may be a valuable drug target for cell growth, survival, proliferation and differentiation. These inhibitors also may have significant therapeutic potential with fewer side effects, especially for the conditions involving hyperactive Akt signaling, such as cancer and Alzheimer's disease.
# To this end, a miniaturized assay was developed to be screened against the Molecular Libraries Small Molecule Repository (MLSMR).
# NIH Chemical Genomics Center [NCGC]
# NIH Molecular Libraries Probe Centers Network [MLPCN]
# Assay Submitter (PI): Hee-Yong Kim, National Institute on Alcohol Abuse and Alcoholism
# 3 uL of Neuro2A cell suspension in DMEM containing 0.5% FBS and […] antibiotics mix was plated in a white solid bottom tissue culture-treated 1536-well plate (Greiner Bio-One, Monroe, NC) at 4,500 cells per well and incubated overnight at 37 deg C. 23 nL/well of compound solutions in DMSO was added with Pintool transfer (Kalypsis, San Diego, CA) at single […] final concentration. Then, the cells were stimulated with 1.5 uL of IGF (6 nM final concentration) and incubated at 37 deg C for 20 min. The reaction was terminated by the addition of 1.5 uL blocking reagent mixed with lysis buffer (1:25 correspondingly) provided with HTRF(R) Phospho Akt (Ser473) kit (Cisbio US, Bedford, MA), with following incubation for 50 min at ambient temperature. The detection HTRF conjugates from the kit were prepared according to the protocol, pre-mixed 1:1 prior to dispensing, and 2 uL/well was added with BioRAPTR FRD dispenser (Beckman Coulter). The assay plates were incubated for 24 hours at ambient temperature, and the HTRF fluorescence was measured using Envision plate reader (PerkinElmer) with excitation at 330nm, emission at 615nm (Eu(3)-Cryptate donor signal) and 665nm (d2 acceptor signal). The ratio of […] was calculated for each well.
# % is scaled to controls: 0 for no effect and ±100 for the full control effect.
row,Compound,activity change
1,COc1ccc(C(C(=O)NCc2ccccc2)n2c(=O)c(-c3ccccc3)nc3ccccc32)cc1 (stereo unspecified),inactive
2,NS(=O)(=O)c1ccc(CCNC(=O)NC2CCCCC2)cc1,inactive
3,O=C(Nc1ncc2c(n1)-c1ccccc1OC2)c1ccc(Cl)cc1,-120% (active)
4,Cn1cccc1C(=O)N1CCc2ccccc2C1,inactive
5,COc1ccc(C2/C(=C(/O)c3ccc(OC(C)C)cc3)C(=O)C(=O)N2CCCN2CCOCC2)cc1 (stereo unspecified),inactive
6,C=CCNC(=O)CC12CC3CC(C1)CC(CC(=O)NCC=C)(C3)C2,inactive
7,CCOC(=O)C=Cc1ccc(C(=O)OCC)[nH]1,inactive
8,OCCC#Cc1ccc(N2C(c3ccsc3)=Cc3ccc(F)cc3C2c2c[nH]c3ccccc23)cc1 (stereo unspecified),inactive
9,CCOC(=O)[C@]12CCCC=C1N(CCC1=CCCCC1)C(=O)[C@H](CC(=O)N1CCN(C(=O)c3ccco3)CC1)C2,inactive
10,COCCNC(=O)Cn1cc(C(=O)c2cccs2)c2ccccc21,-3.12% (inactive)
11,Cc1ccccc1NC(=O)c1ccccc1,-122% (active)
12,NNC(=O)CSc1nnc(-c2ccccc2)n1-c1ccccc1,inactive
13,Cc1cccc(C)c1NC(=O)C(c1ccc(C(F)(F)F)cc1)n1c(=O)c(-c2ccco2)nc2ccccc21 (stereo unspecified),inactive
14,O=C(C[C@H]1CC[C@@H](NC(=O)c2ccncc2)[C@@H](CO)O1)NCC1CC1,inactive
15,COc1ccc(C(=O)C(OP(=O)(OC)OC)c2ccccc2OC)cc1 (stereo unspecified),inactive
16,Cc1[nH]c(=O)c(C(=O)/C=C/c2ccccc2)c2c1CCCC2,-93.4% (active)
17,O=C(O)CCN1C(=O)CC2(CCCCC2)C1=O,-117% (active)
18,CC(C)(C)NC(=O)C(c1ccncc1)N(C(=O)CNC(=O)c1ccco1)c1ccc2c(c1)OCO2 (stereo unspecified),-97.2% (active)
19,COc1ccccc1NC(=O)C1CCN(C(=O)c2ccc(C(C)(C)C)cc2)CC1,inactive
20,COc1nc(OC)nc(N(C)CCO)n1,-113% (active)
21,N#Cc1c(N)nc2c3c(sc(=N)c2c1N)NC(=O)CC3c1ccccc1Cl (stereo unspecified),-87.7% (active)

row,Compound,activity change
1,Cc1cccc(NC(=O)C2CCCN2S(=O)(=O)c2ccc(F)cc2)c1C (stereo unspecified),-118% (active)
2,COc1cc(OC)c(NS(=O)(=O)c2cn(C)cn2)cc1Cl,inactive
3,O=C(NCc1ccccc1)C(c1ccc(F)cc1)N1CCN(C(=O)C2CCCO2)CC1 (stereo unspecified),inactive
4,COc1ccc(C(O)C(O)(C(=O)OC(C)C)c2ccc(C)cc2)cc1 (stereo unspecified),inactive
5,Cc1cccc(NC(=O)C2CCCN(C(=O)Nc3ccc(F)cc3)C2)c1C (stereo unspecified),inactive
6,CN(c1ccc(C(=O)N2CCc3ccccc3C2)cc1)S(C)(=O)=O,-108% (active)
7,C=CCNC(=O)CCCOc1cccc(C)c1,3.56% (inactive)
8,CN(c1cccc(NC(=O)c2ccc(CN3CCc4ccccc4C3)cc2)c1)S(C)(=O)=O,inactive
9,CC1(C(=O)NCc2ccccc2)CSCC(=O)N1CCCN1CCOCC1 (stereo unspecified),inactive
10,CCCc1cc(=O)[nH]c(SCC(=O)Nc2sc3c(c2C#N)CCCC3)n1,inactive
11,O=C(O)CSc1nnc(-c2ccc3c(c2)OCO3)n1-c1ccccc1,inactive
12,Cc1cc(Br)cn2c(Cc3ccccc3C(F)(F)F)c(-c3ccc(Cl)cc3)nc12,inactive
13,Cc1cn(C)c(=O)n(C)c1=O,inactive
14,c1ccc(CSc2ncnc3c2sc2nc(N4CCOCC4)c4c(c23)CCCC4)cc1,-92.8% (active)
15,CCn1cc(C(=O)N2CC(C)CC(C)C2)c(=O)c2cc(S(=O)(=O)N3CCCC3)ccc21 (stereo unspecified),inactive
16,Brc1ccc(-c2csc(N/N=C/c3cccnc3)n2)cc1,inactive
17,CC(C)(C)n1nnnc1C(c1ccc2ncccc2c1)N1CCSCC1 (stereo unspecified),inactive
18,Cc1cccc2cc(CN(Cc3nnnn3Cc3ccccc3)C3CCCC3)c(=O)[nH]c12,inactive
19,Cc1cc(NC(=O)CSc2nc(C(C)C)nc3sc4c(c23)CCC(C)C4)no1 (stereo unspecified),-89.6% (active)
20,O=C(Cc1cccs1)Nc1ccc([N+](=O)[O-])cc1,inactive
21,COC(=O)[C@@]12C[C@@H](CC(=O)N3CCC(c4ccccc4)CC3)C(=O)N(Cc3ccccc3)C1=CCC(C)(C)C2,inactive

row,Compound,activity change
1,Cc1ccc2c(c1)N(CC(=O)N(Cc1ccccn1)Cc1ccco1)C(=O)C(C(C)C)O2 (stereo unspecified),1.92% (inactive)
2,CSc1ccc(-c2c(C#N)c(N)nc3c2c(C)nn3-c2ccccc2)cc1,-83.6% (active)
3,CSc1nc2c(c(=O)[nH]1)C(c1cccc(Cl)c1Cl)CC(=O)N2 (stereo unspecified),inactive
4,Nc1nc(C23CC4CC(CC(C4)C2)C3)cs1,inactive
5,CCOC(=O)c1c(NC(=O)CCCN2CCOCC2)sc2c1CC(C)(C)OC2,inactive
6,CC1CC(C)CN(CCCNC(=O)c2csc3c2CCCCC3)C1 (stereo unspecified),inactive
7,NS(=O)(=O)c1ccc(NC(=S)NC(=O)c2cccnc2)cc1,inactive
8,CCOC(=O)[C@]12CCCC=C1N(CCC1=CCCCC1)C(=O)[C@H](CC(=O)N1CCCCC1)C2,inactive
9,Cc1ccc(S(=O)(=O)N2CC3C(=O)C[C@@H](c4ccccc4Cl)N(S(=O)(=O)c4ccc(C)cc4)C3CC2c2ccccc2)cc1 (stereo partly specified),inactive
10,CCCCCNC(=O)C1C(=O)Nc2ccccc2C(=O)N1C(C)(C)C (stereo unspecified),inactive
11,CCC(C)N(C(=O)CSc1ncnc2c1cnn2-c1ccccc1)C1CCS(=O)(=O)C1 (stereo unspecified),inactive
12,CC(C)N1C(=O)c2ccccc2NC(=O)C1C(=O)NCc1cccs1 (stereo unspecified),inactive
13,Cc1noc(COc2ccccc2OCc2onc(C)c2Cl)c1Cl,-112% (active)
14,COc1ccc(CCNC(=O)COc2ccc3c(c2)OCO3)cc1,inactive
15,Cc1nc2cc(NC(=O)CSc3nc4c(C)cccc4cc3C#N)ccc2s1,-95.1% (active)
16,Cc1cccc(C)c1NC(=O)C(c1cccc2ccccc12)n1c(=O)c(-c2ccco2)nc2ccccc21 (stereo unspecified),inactive
17,COC(=O)c1ccc2nc(-c3ccc(F)cc3)c(Cc3ccc(C)cc3)n2c1,inactive
18,O=C1Nc2ccccc2-n2nnnc2C1N1CCN(c2cccc(C(F)(F)F)n2)CC1 (stereo unspecified),inactive
19,CCC(c1nnnn1Cc1ccco1)N(CCc1ccccc1)Cc1cc2cccc(C)c2[nH]c1=O (stereo unspecified),-20.5% (inactive)
